Data on 13 compounds can be found in PubChem BioAssay (NCI).

Compounds without any hit were thinned out: in the full panel of roughly 83,000, 20% have a hit.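 Single-concentration screen, 48 h exposure, 96-well plates. Endpoint: percent growth. Below 10 = active.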 Values without a mark were called inactive. The source made the active and inactive calls.

Common to all, as to test: NCI-60 one-dose screen, 48 h (100 = growth as untreated, 0 = no growth, -100 = all killed)
Holding throughout (conditions): 10 µM unless noted

Assay [1] relates to DU-145 prostate.
The subject of assay [2] is K-562 leukemia.
Assay [3] relates to MALME-3M melanoma.
Assay [4] relates to MDA-MB-231 breast.
Assay [5] concerns RXF 393 renal.
The test system of assay [6] is SF-268 CNS.
In assay [7] the test system is SF-295 CNS.
Assay [8] deals with SF-539 CNS.
Assay [9] relates to UACC-257 melanoma.
In assay [10] the test system is M14 melanoma.

For the compound `OC(c1ccccc1)C(NCc1ccccc1)c1ccccc1` (centres undefined), the growth in assay [1] was 117%; in [2] it was 106%; in assay [3] it was 104%; in [4], 98.3%; in assay [5], 107%; in assay [6], 92.8%. The growth in assay [7] was 94%; in assay [8], 90.6%; in assay [9], 110%; in assay [10], 79.9%.
Regarding `Cc1cc(=O)oc2cc(OCCn3c(C)nn(-c4ccc(Cl)cc4)c3=O)ccc12`, the growth is 21.6% in assay [1]; 16.3% in assay [2]; 32.9% in [3]; 47.5% in [4]; 37.4% in assay [5]; 50.3% in [6]. The growth was 14% in assay [7], 29.5% in assay [8], 22.5% in assay [9] and 14.7% in assay [10].
In the case of `Fc1ccccc1C1c2ccccc2-c2nccn21` (centres undefined), the growth in [1] was 99.2%; in assay [2], 73.9%; in assay [3], 98.2%; in [4], 102%; in [5] it was -1.68% (active); in assay [6], 109%. Also, the growth in assay [7] is 89.3%; in [8], 98.9%; in assay [9] it was 96.6%; in [10] it was 104%.
Turning to `O=c1[nH]c(SCc2ccccc2)nc2nc(Nc3ccc(NC(=S)Nc4ccccc4)cc3)nc(-c3ccc(O)cc3O)c12`, the growth in assay [1] is 112%; in assay [2], 90.6%; in assay [3] it was 75%; in assay [4], 98%; in assay [5], 66.2%; in [6], 92.6%. Further, the growth in [7] was 101%; in assay [8], 91.8%; in [9], 109%.
In the case of `C[C@]12CCC(=O)C=C1CC[C@H]1[C@@H]3C[C@@H](O)[C@](O)(C(=O)CO)[C@@]3(C)C[C@H](O)[C@@]12F`, the growth was 92.4% in assay [1]; 110% in assay [2]; 87% in [3]; 102% in [4]; 137% in [5]; 85.5% in assay [6]. Further, the growth in [7] was 104%; in [8], 91.9%; in [9] it was 82.1%; in [10] it was 85.6%.
Regarding `Cc1cc(C)nc(NS(=O)(=O)c2ccc(Nc3nc4nc(SCc5ccccc5)nc(-c5ccc(O)cc5)c4c(=O)[nH]3)cc2)n1`, the growth in [1] is 136%; in [2] it was 84.2%; in [3] it was 67.7%; in assay [4], 93.8%; in [5], 78.6%; in [6] it was 84%. In addition, the growth was 83.3% in assay [7], 98.9% in assay [8] and 113% in assay [9].
Take `CCOC(=O)c1cc2oc(/C=C/c3cc(=O)c4cc(Cl)ccc4o3)cc2[nH]1`: the growth was 65.4% in assay [1]; 88.9% in [2]; -14.5% (active) in [3]; 78.9% in assay [4]; 58% in assay [5]; 73% in assay [6]. For the same compound, the growth is 109% in assay [7], 70% in assay [8] and 101% in assay [9].
As for `COC(=O)N/N=C/c1coc2ccc(Cl)cc2c1=O`, the growth in [1] is 106%; in assay [2] it was 86.9%; in [3], 75.7%; in assay [4], 71.3%; in assay [5], 66.6%; in assay [6], 85.5%. For the same compound, the growth in assay [7] was 93.6%; in [8], 99.8%; in [9], 111%.
For the compound `O=C(Nc1ccccc1OC(=O)c1ccccc1)c1ccccc1`, the growth in assay [1] was 112%; in assay [2], 25.2%; in assay [3], 93.9%; in [4], 56.1%; in assay [5], 121%; in assay [6], 47.3%. The growth in [7] is 109%; in assay [8], 95.7%; in [9], 63.8%; in assay [10], 102%.
Regarding `NS(=O)(=O)c1cc(C2(O)NC(=O)c3ccccc32)ccc1Cl` (centres undefined), the growth in assay [1] is 116%; in [2] it was 111%; in assay [3], 95.4%; in assay [4] it was 112%; in [5] it was 109%; in assay [6], 109%. The growth in [7] is 103%; in [8], 97.7%; in assay [9], 112%; in assay [10] it was 104%.
For the compound `CCCCCN(CCCCC)CCCNc1c2c(nc3ccc(Cl)cc13)CCCC2`, the growth in [1] is 66.6%; in assay [2], 14.2%; in assay [3] it was 35.5%; in [4], 18.5%; in assay [5], 57.1%; in assay [6] it was 76.1%. Moreover, the growth is 37.8% in assay [7], 47% in assay [8] and 13.2% in assay [9].
With `N/C(=N\C(N)=N\c1nc2ccccc2s1)c1ccnc(Cl)c1`, the growth was 26.9% in assay [1]; 8.95% (active) in [2]; 64.9% in [3]; 49.7% in assay [4]; -6.26% (active) in assay [5]; 61.5% in assay [6]. For the same compound, the growth is 17.6% in assay [7], 7.12% (active) in assay [8], 74.4% in [9] and 27.9% in assay [10].
Consider `COC(=O)c1cc2c(/C=C3/NC(=S)NC3=O)coc2n1C`, for which the growth in assay [1] was 134%; in assay [2], 95.6%; in assay [3], 58.4%; in [4] it was 82.2%; in assay [5] it was 38.4%; in [6], 37.7%. The growth was 45.2% in [7], 82.2% in assay [8] and 107% in assay [9].
